The list is not random: actives were taken first. Their share in the collection is about 1.7%.
RecA splice inh – Mtb RecA intein splicing inhibition. P9WHJ3. cell-free RecA intein splicing, fluorescence. inhibition, % (no concentration beside the values). hit rate 0.75% among 290,000; in the data active means inhibition above about 30%; inconclusive means no clear call, values can overlap the other calls;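 further: 0% = vehicle wells and 100% = reference inhibitor control wells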
Target sequence (P9WHJ3 whole entry, looked up, canonical isoform): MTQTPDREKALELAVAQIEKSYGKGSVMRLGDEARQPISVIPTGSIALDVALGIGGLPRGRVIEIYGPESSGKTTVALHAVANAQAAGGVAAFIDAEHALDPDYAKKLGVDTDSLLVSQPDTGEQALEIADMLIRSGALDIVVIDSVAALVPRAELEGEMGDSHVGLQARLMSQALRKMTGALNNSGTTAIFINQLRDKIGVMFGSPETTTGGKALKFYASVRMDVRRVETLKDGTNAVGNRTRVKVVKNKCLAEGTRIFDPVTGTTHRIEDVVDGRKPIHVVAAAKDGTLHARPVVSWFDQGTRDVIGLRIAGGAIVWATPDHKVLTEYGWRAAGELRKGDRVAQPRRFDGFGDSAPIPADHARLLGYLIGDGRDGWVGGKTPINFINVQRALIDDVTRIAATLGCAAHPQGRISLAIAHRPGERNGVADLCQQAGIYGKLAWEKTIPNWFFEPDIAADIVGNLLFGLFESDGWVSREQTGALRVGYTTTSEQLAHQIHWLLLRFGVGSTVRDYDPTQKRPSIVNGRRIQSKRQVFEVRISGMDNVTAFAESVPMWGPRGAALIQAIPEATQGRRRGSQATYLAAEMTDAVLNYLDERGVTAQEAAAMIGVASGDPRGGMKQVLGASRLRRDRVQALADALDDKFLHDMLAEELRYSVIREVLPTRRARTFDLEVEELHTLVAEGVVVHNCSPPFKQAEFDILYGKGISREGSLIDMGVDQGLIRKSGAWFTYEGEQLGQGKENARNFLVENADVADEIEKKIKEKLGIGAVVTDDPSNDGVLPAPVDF
Mtb bLac sens – beta-lactam sensitization of Mtb H37Rv | inhibition, % at 25 µM | hit rate 0.27% among 330,000 | AID 434955 | M. tuberculosis H37Rv growth with meropenem, percent inhibition;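 further: growth measured after seven days incubation then overnight dye step; 0% = bacteria only wells and 100% = bacteria with antibiotic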
Mtb hypoxia rep – inhibitors of hypoxia-regulated fluorescent reporter in Mycobacterium tuberculosis. M. tuberculosis hypoxia-regulated fluorescent reporter, fluorescence. fluorescence inhibition, % (concentration not given with the values). hit rate 0.1% among 300,000; in the data active means fluorescence inhibition mostly above about 23%, no sharp cut-off; inactive means mostly below about 17%
PfHsp40 rescue – compounds rescuing yeast from Plasmodium falciparum HSP40 toxicity; hit rate 0.68% among 340,000; growth rescue, % at 12.5 µM; S. cerevisiae expressing PfHsp40, growth rescue, ATP luminescence; in the data active means growth rescue above about 28%, passing the limit was not always enough; inconclusive means no clear call, values can overlap the other calls;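 further: yeast W303a lacking pdr1 and pdr3 grown in galactose medium; growth measured after three days at 30 °C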
CCHF vOTU inh – blocks the CCHF virus ovarian tumor domain protease | CCHFV vOTU protease, Pep-AMC fluorescence | inhibition, % at 11.5 µM | hit rate 0.55% among 370,000 | AID 651958; in the data active means inhibition above about 30%; further: 0% = vehicle wells with enzyme and 100% = no enzyme wells
GFP chromophore – counter-screen: blocks GFP chromophore formation; shares compounds with RecA splice inh; cell-free GFP chromophore formation, fluorescence; EC50, µM; hit rate 83% among 2,100; AID 434968
Starred values were filed as active, the others as inactive; u = inconclusive; x = no result shown. Unless noted, how the calls were made is not given here.

SMILES	RecA splice inh	Mtb bLac sens	Mtb hypoxia rep	PfHsp40 rescue	CCHF vOTU inh	GFP chromophore
COc1cc(C(=O)NCC(=O)NN=Cc2ccco2)cc(OC)c1OC	x	x	0.3	x	x	x
CN(C)/C=C(\C#N)C(=O)NN=Cc1ccc(Cl)cc1	x	x	0.3	x	x	x
CCOC(=O)c1ccc(NC(=NS(=O)(=O)c2ccccc2)c2ccccc2)cc1	x	x	4.9	x	x	x
COC(=O)C(CC(C)C)NS(=O)(=O)N(Cc1ccccc1)C(CC(C)C)C(=O)OC (stereo unspecified)	x	x	5.6	x	x	x
COc1cc(CNC2CCCC2)c(Br)cc1OC1CCCC1	-0.2	1.6	14.9	-0.4	4.3	x
C/C(=C\c1ccco1)C1C(C#N)=C(N)Oc2n[nH]c(-c3ccccc3)c21 (stereo unspecified)	76.6*	-0.7	3.8	0.4	3.1	17.7*
Cc1cc2nc3ccc(=[N+](C)C)cc-3sc2cc1N	31.3*	x	9.3	0.0	x	x
Cc1cccc(N2CC(C(=O)OCC(=O)Nc3sccc3C(N)=O)CC2=O)c1C (stereo unspecified)	x	-6.5	2.2	-0.7	2.2	x
Cc1ccc(NC(=O)C(=Cc2ccc(C(=O)O)cc2)C(=O)Nc2ccc(C)cc2C)c(C)c1	82.6*	16.8	2.9	1.7	x	7.58*
Cc1ccsc1/C=C/c1ccc2ccccc2n1	4.6	0.0	2.3	1.6	-12.4	x
O=C1c2ccccc2-n2c1nc1ccccc1c2=O	71.3*	98.5	x	57.7*	2.5	1.32*
CSc1ccc(S(=O)(=O)NC2CC3CCC2C3)cc1 (stereo unspecified)	x	-0.9	-1.1	77.9*	-4.5	x
COC(=O)CN1C(=O)C2(C(C#N)=C(N)Oc3c2c(C)nn3-c2ccccc2)c2ccccc21 (stereo unspecified)	74.7*	-2.3	5.7	2.0	14.7	14.9*
O=C(C1=CC(c2ccccc2)CC(OCCCCO)O1)N1CCN(Cc2ccc3c(c2)OCO3)CC1 (stereo unspecified)	x	x	20.1	x	x	x
COc1ccc(OC)c(-c2[nH]nc3c2C(c2ccco2)C(C#N)=C(N)O3)c1 (stereo unspecified)	70.1*	7.9	x	1.1	1.3	26.3*
COc1ccc(SCCN2CCC(O)CCC2=O)cc1 (stereo unspecified)	x	x	0.6	x	x	x
Cc1[nH]nc2c1C(CC(C)C)C(C#N)=C(N)O2 (stereo unspecified)	72.2*	-1.6	x	1.2	0.8	20.5*
O=C1CCCC2=C1C(c1ccc3c(c1)OCO3)c1c([nH]n(-c3ccccc3)c1=O)N2 (stereo unspecified)	74.2*	-11.5	-2.9	-0.9	6.0	13.6*
COc1ccc(NC(=O)C2CCCN(S(=O)(=O)c3ccc4[nH]c(=O)ccc4c3)C2)cc1 (stereo unspecified)	-0.4	-2.2	x	0.3	8.7	x
O=C(NN=Cc1cccs1)c1cc(-c2cccc3ccccc23)n[nH]1	x	x	10.1	x	x	x
CCOC(=O)N1CCN(C2=C(NS(=O)(=O)c3ccc(NC(C)=O)cc3)C(=O)c3ccccc3C2=O)CC1	1.8	5.6	-3.1	0.0	-1.9	x
O=C(C=CNc1ccccc1Br)c1ccccn1	x	x	4.4	x	x	x
CCCCCCCCCCOC(=O)Cn1c(COc2ccccc2OC)[n+](C)c2ccccc21	49.5*	54.2	x	316.3*	25.4	12.5*
C/C(=N\NC(=O)c1ccncc1)c1cc2ccccc2oc1=O	93.3*	99.7	x	-0.7	-12.1	15*
Cc1ccc(C2C(C#N)=C(N)Oc3n[nH]c(-c4cccs4)c32)s1 (stereo unspecified)	66.7*	-8.1	10.7	-1.9	-3.4	8.81*
SMILES	RecA splice inh	Mtb bLac sens	Mtb hypoxia rep	PfHsp40 rescue	CCHF vOTU inh	GFP chromophore
CSCCC(NC(N)=O)C(=O)NCc1ccc(Cl)cc1 (stereo unspecified)	-8.8	u	16.3	80.4*	-1.9	x
O=C(Nc1ccc(Cl)cc1)C(Cl)C(=O)c1ccccc1 (stereo unspecified)	45.9*	1.5	x	u	-6.4	38.3*
O=[N+]([O-])c1cccc(NN=Cc2cccc3ccccc23)c1	x	x	10.9	x	x	x
Cn1c(=O)[nH]c(=O)c2c1nc(Br)n2CC=NNC(=O)c1ccccc1	x	x	-7.3	x	x	x
N#C/C(=C\c1cccc(NC(=O)c2ccccc2Cl)c1)C(=O)NCCc1ccccc1	35.9*	-1.7	12.1	2.4	-7.8	x
Cc1[nH]n(-c2ccccc2)c(=O)c1C(C[N+](=O)[O-])c1ccc(F)cc1 (stereo unspecified)	76.4*	98.4	10.3	0.1	-4.5	22.4*
Oc1c(N=Nc2ccc(F)cc2)ccc2ccccc12	26.1	31.5	x	-0.3	-0.2	x
CC(=O)Nc1ccc(C=NNC(=O)c2cc3ccccc3nc2C)cc1	x	x	3.6	x	x	x
ON=Cc1cn(-c2ccccc2)nn1	x	x	5.2	x	x	x
